From PubChem BioAssay (NCATS)
Inconclusive results are not listed. Entries that show only a call come without a potency. Activity calls are given as the source filed them. Unless noted, the call rests on the fitted dose curve. Bridge positions count the residues as written; N and C are the ends. Square brackets hold non-standard residues; d marks the D form. Peptide text beside a SMILES is read from it. dPhe(4-Cl) = N[C@H](Cc1ccc(Cl)cc1)C(=O)O; d2Nal = N[C@H](Cc1ccc2ccccc2c1)C(=O)O; dCit = NC(=O)NCCC[C@@H](N)C(=O)O; d3Pal = N[C@H](Cc1cccnc1)C(=O)O

Columns and labels:
[1] = Primary qHTS for Huh7 cytotoxicity: counterscreen for inhibitors of MERS-S pseudotyped particle cell entry (AID 1479147); conditions: outcome: dose series up to 57.1 µM unless noted
[2] = Primary qHTS for inhibitors of MERS-S pseudo-typed particle cell entry (AID 1479149); conditions: outcome: dose series up to 57.1 µM unless noted; further: nearly all actives have a fitted effect of over 60% in size
[3] = Primary qHTS for Vero E6 cytotoxicity: counterscreen for inhibitors of SARS-S pseudo-typed particle cell entry (AID 1479150); conditions: outcome: dose series up to 57.1 µM unless noted
[4] = Cytotoxicity counterscreen for inhibitors of SARS-CoV-2 cell entry (AID 1645845); conditions: outcome: dose series up to 57.1 µM unless noted; further: nearly all actives have a fitted effect of over 50% in size
Outline: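 48 h compound treatment (after 1 h preincubation), HEK293-ACE2 cells, 37 C/5% CO2; ATP luminescence endpoint; normalized to cell wells and media blanks.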

[5] = Primary qHTS to identify inhibitors of SARS-CoV-2 cell entry (AID 1645846); conditions: SARS-CoV-2 pseudovirus cell entry assay, luminescence; further: nearly all actives have a fitted effect of over 45% in size; further: potency means the concentration at half of the fitted maximal effect
Outline: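 HEK293 cells stably expressing human ACE2, pre-treated 1 h with compound, then infected with MLV particles pseudotyped with Wuhan-Hu-1 spike (C-terminal 19-aa truncation). Luciferase luminescence after 48 h at 37 °C, normalised to spike PP and bald PP.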

[6] = VSVG counterscreen qHTS to identify inhibitors of SARS-CoV-2 cell entry (AID 1645847); further: potency means the concentration at half of the fitted maximal effect; nearly all actives have a fitted effect of over 65% in size
Outline: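 HEK293-ACE2 cells (Expi293F, human ACE2) pretreated 1 h with compound, then infected with MLV-based VSV-G pseudotyped particles for 48 h at 37 C; luciferase luminescence normalized to VSV-G PP and bald PP wells.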

[7] = target: Glutathione peroxidase 1 (Homo sapiens) (UniProt P07203); experiment: Primary qHTS Assay for Inhibitors of Recombinant Selenoprotein Glutathione Peroxidase 1 (GPX1) (AID 1845191; active means well fitted inhibition curve with a large enough effect; further: nearly all actives have a fitted effect of over 65% in size)
Chain of Glutathione peroxidase 1 (Homo sapiens) (P07203 whole entry, looked up): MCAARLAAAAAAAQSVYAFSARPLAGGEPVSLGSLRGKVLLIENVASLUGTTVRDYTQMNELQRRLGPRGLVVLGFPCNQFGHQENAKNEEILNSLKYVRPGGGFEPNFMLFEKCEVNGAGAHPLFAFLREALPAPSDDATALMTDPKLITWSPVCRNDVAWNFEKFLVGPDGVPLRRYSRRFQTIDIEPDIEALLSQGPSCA
Outline: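 10 nM GPX1 + cpd, 30 min RT; start w/ 1 mM GSH, 0.5 mM cumene hydroperoxide, 0.5 mM NADPH, 100 nM GR, 0.01% BSA; buffer 50 mM Tris-HCl pH 7.5, 2 mM EDTA, 150 mM NaCl; Fl 340/450, 0 & 15 min.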

[8] = target: Phospholipid hydroperoxide glutathione peroxidase GPX4 (Homo sapiens) (UniProt P36969); experiment: Primary qHTS Assay for Inhibitors of Recombinant Selenoprotein Glutathione Peroxidase 4 (GPX4) (AID 1845192; active means well fitted inhibition curve with a large enough effect; further: nearly all actives have a fitted effect of over 65% in size)
Chain of Phospholipid hydroperoxide glutathione peroxidase GPX4 (Homo sapiens) (P36969 whole entry, looked up): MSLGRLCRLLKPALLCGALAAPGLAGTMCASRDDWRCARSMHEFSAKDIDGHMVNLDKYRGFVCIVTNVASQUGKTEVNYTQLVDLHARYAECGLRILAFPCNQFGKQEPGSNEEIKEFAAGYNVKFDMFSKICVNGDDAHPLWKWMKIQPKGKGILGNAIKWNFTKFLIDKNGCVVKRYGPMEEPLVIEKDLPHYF
Outline: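 NADPH consumption, followed by fluorescence at 340/450 nm between 0 and 15 min, reports GPX4 activity via coupled glutathione reductase (100 nM). Enzyme 200 nM was pre-exposed to compound 30 min; 0.5 mM cumene hydroperoxide and 1 mM GSH served as substrates.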

[9] = activity change, negative = inhibition: at 57.1 µM (top of the series) unless noted, outcome: at 57.1 µM (top of the series) unless noted

CC(C)CCC[C@@H](C)[C@H]1CC[C@H]2[C@@H]3CC=C4C[C@@H](O)CC[C@]4(C)[C@@H]3CC[C@]12C
Potency [1]: inactive | Potency [2]: inactive | Potency [3]: inactive | Potency [4]: inactive | Potency [5, 9]: inactive

C/C(=C\c1csc(C)n1)[C@@H]1C[C@@H]2O[C@]2(C)CCC[C@H](C)[C@H](O)[C@@H](C)C(=O)C(C)(C)[C@@H](O)CC(=O)N1
Potency [1]: inactive | Potency [2]: inactive | Potency [3]: inactive | Potency [4]: inactive | Potency [5, 9]: 2.82 µM (active) | Potency [6]: 0.152 µM (active)

CO[C@@H]1C[C@H](O[C@H]2[C@H](C)[C@H](O[C@@H]3O[C@@H](C)C[C@@H](N(C)C)[C@H]3OC(C)=O)[C@H](C)C[C@]3(CO3)C(=O)[C@H](C)[C@H](OC(C)=O)[C@H](C)[C@H](C)OC(=O)[C@@H]2C)O[C@H](C)[C@H]1OC(C)=O
Potency [1]: inactive | Potency [2]: inactive | Potency [3]: inactive | Potency [4]: inactive | activity change, negative = inhibition [5, 9]: -34.5%

CCCCCCCCCCC(=O)O[C@H]1CC[C@H]2[C@@H]3CCC4=CC(=O)CC[C@]4(C)[C@H]3CC[C@]12C
Potency [1]: inactive | Potency [2]: inactive | Potency [3]: inactive | Potency [4]: inactive | Potency [5, 9]: inactive | Potency [7]: inactive | Potency [8]: inactive

CC1(C)SC2C(NC(=O)Cc3ccccc3)C(=O)N2C1C(=O)O (configuration not stated)
Potency [1]: inactive | Potency [2]: inactive | Potency [3]: inactive | Potency [4]: inactive | activity change, negative = inhibition [5, 9]: -15.9%

CC(=O)N[C@H](Cc1ccc2ccccc2c1)C(=O)N[C@H](Cc1ccc(Cl)cc1)C(=O)N[C@H](Cc1cccnc1)C(=O)N[C@@H](CO)C(=O)N[C@@H](Cc1ccc(O)cc1)C(=O)N[C@H](CCCNC(N)=O)C(=O)N[C@@H](CC(C)C)C(=O)N[C@@H](CCCN=C(N)N)C(=O)N1CCC[C@H]1C(=O)N[C@H](C)C(N)=O (Ac-[d2Nal][dPhe(4-Cl)][d3Pal]SY[dCit]LRP[dA]-NH2)
Potency [1]: inactive | Potency [2]: inactive | Potency [3]: inactive | Potency [4]: inactive | activity change, negative = inhibition [5, 9]: -10.8% [at 27.1 µM]

CCCCCCCCCC(=O)OC1CC[C@H]2[C@@H]3CCC4=CC(=O)CC[C@@H]4[C@H]3CC[C@]12C (some centres not stated)
Potency [1]: inactive | Potency [2]: inactive | Potency [3]: inactive | Potency [4]: inactive | activity change, negative = inhibition [5, 9]: 0.678% | Potency [7]: inactive

CC1(C)S[C@@H]2[C@H](NC(=O)[C@H](NC(=O)N3CCN(S(C)(=O)=O)C3=O)c3ccccc3)C(=O)N2[C@H]1C(=O)O
Potency [1]: inactive | Potency [2]: inactive | Potency [3]: inactive | Potency [4]: inactive | activity change, negative = inhibition [5, 9]: -10%

C[C@H]1CNCCCN1S(=O)(=O)c1cccc2cncc(F)c12
Potency [1]: inactive | Potency [2]: inactive | Potency [3]: inactive | Potency [4]: inactive | activity change, negative = inhibition ([5]; at 27.1 µM (top of the series)): -27.6% | activity change, negative = inhibition ([5]; at 57.1 µM (top of the series)): -12.6%

CC(C)N=c1cc2n(-c3ccc(Cl)cc3)c3ccccc3nc-2cc1Nc1ccc(Cl)cc1
Potency [1]: inactive | Potency [2]: inactive | Potency [3]: inactive | Potency [4]: inactive | activity change, negative = inhibition [5, 9]: -33.7%

CCC(C)(C)OC(=O)N[C@@H](Cc1c[nH]c2ccccc12)C(=O)N[C@@H](CCSC)C(=O)N[C@@H](CC(=O)O)C(=O)N[C@@H](Cc1ccccc1)C(N)=O
Potency [1]: inactive | Potency [2]: inactive | Potency [3]: inactive | Potency [4]: inactive | activity change, negative = inhibition [5, 9]: -23%

CNc1ncc(-c2ccc3c(=O)c(C(=O)O)cn(C4CC4)c3c2C)cc1C
Potency [1]: inactive | Potency [2]: inactive | Potency [3]: inactive | Potency [4]: inactive | activity change, negative = inhibition [5, 9]: -15.2% [at 19 µM]

CCCCC(C)(O)CC=C[C@H]1[C@H](O)CC(=O)[C@H]1CCCCCCC(=O)OC (some centres not stated)
Potency [1]: inactive | Potency [2]: inactive | Potency [3]: inactive | Potency [4]: inactive | Potency [5, 9]: inactive

CCCCCCCCCCCCCCCCCC(=O)OCCO
Potency [1]: inactive | Potency [2]: inactive | Potency [3]: inactive | Potency [4]: inactive | activity change, negative = inhibition [5, 9]: -12.3%

C[C@@H]1NC(=O)[C@@H]2CCCN2C(=O)[C@H](CC(N)=O)NC(=O)[C@@H]2CSSC[C@H](N)C(=O)N[C@H]3CSSC[C@H](NC1=O)C(=O)N[C@@H]([C@@H](C)O)C(=O)NCC(=O)N[C@H](C(=O)N[C@@H](Cc1ccc(O)cc1)C(=O)O)CSSC[C@H](NC(=O)[C@H](Cc1ccc(O)cc1)NC(=O)[C@H](CCC(=O)O)NC3=O)C(=O)N2 (H-CCEYCCNPACTGCY-OH; disulfide 1-6, 2-10, 5-13)
Potency [1]: inactive | Potency [2]: inactive | Potency [3]: inactive | Potency [4]: inactive | activity change, negative = inhibition [5, 9]: -24.4% [at 27.1 µM]

CCC(=O)O[C@@H]1[C@@H](C)O[C@@H](O[C@H]2[C@H](N(C)C)[C@@H](O)[C@H](O[C@H]3[C@@H](CC=O)C[C@@H](C)[C@@H](OC(C)=O)/C=C/C=C/C[C@@H](C)OC(=O)C[C@@H](OC(=O)CC)[C@@H]3OC)O[C@@H]2C)C[C@]1(C)OC(C)=O
Potency [1]: inactive | Potency [2]: inactive | Potency [3]: inactive | Potency [4]: inactive | activity change, negative = inhibition [5, 9]: -16.2%

CN1C2CC[C@@H]1CC(OC(=O)[C@H](CO)c1ccccc1)C2 (some centres not stated)
Potency [1]: inactive | Potency [2]: inactive | Potency [3]: inactive | Potency [4]: inactive | activity change, negative = inhibition [5, 9]: -26.3%

CN(C)C(=O)NC1CCC(CCN2CCN(c3cccc(Cl)c3Cl)CC2)CC1 (configuration not stated)
Potency [1]: inactive | Potency [2]: inactive | Potency [3]: inactive | Potency [4]: inactive | activity change, negative = inhibition [5, 9]: -20.6% [at 27.1 µM]

CCCC(=O)Nc1c(I)cc(I)c(CC(CC)C(=O)O)c1I (configuration not stated)
Potency [1]: inactive | Potency [2]: inactive | Potency [3]: inactive | Potency [4]: inactive | activity change, negative = inhibition [5, 9]: -27.1%

NC(=O)c1ccc[n+]([C@@H]2O[C@H](COP(=O)([O-])OP(=O)(O)OC[C@H]3O[C@@H](n4cnc5c(N)ncnc54)[C@H](O)[C@@H]3O)[C@@H](O)[C@H]2O)c1
Potency [1]: inactive | Potency [2]: inactive | Potency [3]: inactive | Potency [4]: inactive | activity change, negative = inhibition [5, 9]: -19.8%

CCC(c1ccccc1)c1noc(CCN(CC)CC)n1 (configuration not stated)
Potency [1]: inactive | Potency [2]: inactive | Potency [3]: inactive | Potency [4]: inactive | activity change, negative = inhibition [5, 9]: -15.7%

CCC(=O)O[C@H]1CC[C@H]2[C@@H]3CC[C@H]4CC(=O)[C@H](C)C[C@]4(C)[C@H]3CC[C@]12C
Potency [1]: inactive | Potency [2]: inactive | Potency [3]: inactive | Potency [4]: inactive | activity change, negative = inhibition [5, 9]: -28.3% | Potency [7]: inactive | Potency [8]: inactive

CC1CCC(C(C)C)C(OC(=O)c2ccccc2O)C1 (configuration not stated)
Potency [1]: inactive | Potency [2]: inactive | Potency [3]: inactive | Potency [4]: inactive | Potency [5, 9]: inactive
